Screening results deposited in PubChem BioAssay by several laboratories.
Rpn11 inh: Rpn11 (human) deubiquitinase inhibition | O00487 | human 26S proteasome, Ub4-pepOG fluorescence polarization; 20S core pre-blocked with epoxomicin | calls only at 20 µM | 360,000 tested, 0.59% active | AID 588493;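 active = inhibition at 20 µM, scaled to each plate's controls, above about 33%, limit read from the data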
PKA-R1A act: activators of PKA-R1A complex. AID 504707. PKA-R1A dissociation, Cy5-IP20 fluorescence polarization; scaled: DMSO 0%, 113 µM cGMP 100%. P00514+P68181. 340,000 tested, 0.083% active. activation, % at 11.4 µM;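 active = percent activation above the mean of all tested compounds plus 3 SD, cut at about 19% in these data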;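 also: higher means more PKAc released from R1A so a rise in polarization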
PKA-R2B activ: PKA-R2B complex activation; P22694+P31323; PKA-R2B holoenzyme dissociation, Cy5-IP20 fluorescence polarization; R2B truncated from residue 108, S112A mutant; 0% DMSO only, 100% 113 µM cGMP; activation, % at 11.4 µM; 340,000 tested, 0.079% active; AID 504700;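 active = activation above a cutoff set at the mean over all compounds plus 3 SD, cut at about 18% in these data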;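 also: higher means more holoenzyme dissociation and a rise in polarization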
Target sequence (P31323 whole entry, looked up, other chains not shown, the tested form may be a part): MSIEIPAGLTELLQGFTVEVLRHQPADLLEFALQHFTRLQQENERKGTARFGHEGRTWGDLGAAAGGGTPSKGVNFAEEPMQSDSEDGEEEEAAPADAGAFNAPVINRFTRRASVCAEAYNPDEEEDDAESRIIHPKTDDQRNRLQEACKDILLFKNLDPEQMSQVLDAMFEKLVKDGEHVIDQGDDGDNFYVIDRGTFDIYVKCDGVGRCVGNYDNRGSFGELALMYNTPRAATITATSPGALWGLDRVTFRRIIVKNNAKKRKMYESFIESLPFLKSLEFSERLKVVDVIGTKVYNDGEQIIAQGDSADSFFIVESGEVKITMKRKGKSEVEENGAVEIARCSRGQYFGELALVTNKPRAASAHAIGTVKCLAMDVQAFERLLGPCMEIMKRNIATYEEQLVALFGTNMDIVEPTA
Neddyl block: inhibitors of human cullin neddylation. P61081+Q13564. TR-FRET cullin neddylation, biochemical. inhibition, % at 25 µM. 360,000 tested, 0.58% active. AID 651699; in the data active = inhibition above about 36%
Active calls of the source: *; i = inactive; . = no result shown; + = active, no number. Shown are actives, neighbours in structure and some others; about 1.3% of the full set was active somewhere.

SMILES	Rpn11 inh	PKA-R1A act	PKA-R2B activ	Neddyl block
O=C(Nc1ccccc1Br)c1ccc(OC(=S)N2CCOCC2)cc1	i	-13	1	-11
Cc1cc(=O)oc2cc(OC(C)C(=O)O)c(Cl)cc12 (stereo not drawn)	i	1	2	37
O=C(/C=C/c1cn(CC(O)CN2CCCCC2)c2ccccc12)c1ccccc1 (stereo not drawn)	+	-8	-5	9
CSc1ncnc2ncn(C)c12	i	-2	-2	6
CCOC(=O)c1ccc(NC(=S)NCCc2ccc(F)cc2)cc1	i	.	.	-7
CCCC[n+]1ccn(-c2nc3ccccc3nc2[N-]S(=O)(=O)c2ccccc2)c1	i	-12	-8	39
Cc1csc(SCC(=O)Nc2cccc3nsnc23)n1	i	-1	7	46*
CCOc1cc(S(=O)(=O)NCc2ccncc2)ccc1Cl	i	.	.	3
C=CC(=O)Nc1cccc(Nc2nc(N[C@H]3CC[C@H](N(C)C)CC3)nc3c2ncn3C(C)C)c1	+	4	6	27
Cc1c(C)n(CC(O)CN2CCCCC2)c2ccccc12 (stereo not drawn)	i	-1	1	16
CCOc1ccc(N2C(=O)CNC2=S)cc1	i	-9	-5	4
C#CCOCCOCCOCCNc1nc(N2CCN(C(=O)CCCCCCCCCCNC(=O)[C@H](CCCCN)n3cc(C)nn3)CC2)nc(N2CCN(C(=O)CCCCCCCCCCNC(=O)[C@@H]([C@H](C)CC)n3cc(CCCCCN)nn3)CC2)n1	+	8	3	-25
O=C(c1ccccc1)c1ccc(N2CCN(C(=O)c3ccc(F)cc3F)CC2)c(F)c1	i	-7	2	-75
Cc1[nH]n(-c2ccccc2)c(=O)c1/C=N/NC(=O)c1ccc(O)cc1O	i	-1	6	61*
O=C(N/N=C/c1c(O)n(Cc2ccccc2)c(=O)c2ccccc12)c1cccnc1	.	-12	-1	42*
CN(C)CC(O)CN1C(=O)N(CN2C(=O)N(CC(O)CN(C)C)C(=O)C2(C)C)C(C)(C)C1=O (stereo not drawn)	i	.	.	-3
Cc1ccc(C)c(OCC(=O)N/N=C/c2ccsc2)c1	i	-3	-23	2
O=C1c2ccccc2NC(c2ccc(O)c(O)c2)N1c1ccccc1Cl (stereo not drawn)	i	-9	0	50*
Cc1cc(/C=N/NC(=O)c2cccs2)c(C)n1-c1ccccc1	i	0	-3	40*
COC(=O)C1CCN(C(=O)COC(=O)c2oc3ccc(OC)cc3c2C)CC1	i	-3	-6	66*
CC(NC(=O)Cc1ccccc1)c1ccc(F)cc1 (stereo not drawn)	i	-1	-8	4
NC(N)=N/N=C/c1ccc2cccc(OCc3ccccc3)c2n1	i	-4	-4	45*
CCOc1ccc2oc(C(=O)NCC(c3ccco3)N(C)C)c(C)c2c1 (stereo not drawn)	i	5	-5	47*
c1cc2c3c(cccc3c1)NC1(CCC3(CC1)Nc1cccc4cccc(c14)N3)N2	i	-11	0	58*
CN1CCc2c(sc(NC(=O)c3ccc(S(=O)(=O)N4CCOCC4)cc3)c2C(N)=O)C1	+	-4	0	-8
SMILES	Rpn11 inh	PKA-R1A act	PKA-R2B activ	Neddyl block
COc1ccc(C(=O)NC(=S)NNC(=O)c2ccccc2O)cc1	i	-11	1	1
Cc1cc(NC(=O)CCCSc2nc(-c3ccco3)cc(C(F)(F)F)n2)no1	i	2	-8	-29
Cc1ccc(S(=O)(=O)[N-]c2nc3ccccc3nc2-n2cc[n+](Cc3ccccc3)c2)cc1	i	1	6	.
Oc1ccccc1CNc1cnc2ccccc2c1	i	-6	-22	50*
Cc1ccc(C(=O)N/C(=C/c2ccc(-c3cc(C(F)(F)F)ccc3Cl)o2)C(=O)NCc2cccnc2)cc1	i	4	0	48*
O=C(NC(C(=O)N/N=C/c1cccnc1)c1n[nH]c(=O)c2ccccc12)c1ccccc1 (stereo not drawn)	i	-13	-3	-13
COc1ccc(CCNC(=O)CCS(=O)(=O)Cc2ccccc2C)cc1OC	i	-3	3	0
CC(C)N1CCc2c(sc(NC(=O)c3ccc4ccccc4c3)c2C(N)=O)C1	.	-1	-1	54*
COc1ccc(C(=O)N2CCN(c3ccccn3)CC2)cc1[N+](=O)[O-]	i	-10	-6	-21
c1ccc(-n2ncc3c(NCc4ccccn4)ncnc32)cc1	i	3	-6	37
CS(=O)(=O)Nc1ccccc1C(=O)Nc1cccc(Cl)c1	i	5	13	47*
c1ccc2c(c1)ccc1nnc(SCc3ccc4c(c3)OCCO4)n12	i	-5	-6	-4
C=CCN1C(=O)/C(=C2/Sc3ccccc3N2CC)SC1=S	.	-9	-5	8
